Test results: PubChem BioAssay AID1159580 (chemical genetic matrix, 2015)
In all, about 5,500 compounds went through this assay and about 2,000 (36%) were called active. About 18% were inconclusive and are not listed. Rule as the data show it: active = normalized growth mostly below about 0.91 (no sharp cut-off); inconclusive = no clear call, values can overlap the other calls; inactive = mostly above about 0.92. Some of the results follow.

Experiment: chemical genetic growth profiling, strain panel (AID 1159580);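 also: tested at 20 µM; growth read once vehicle control cultures reached saturation at 30 °C; 1 = growth at the plate median or of vehicle wells; lower values mean less growth of the strain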
Conditions: growth OD

Measured: normalized growth

CC(=O)O[C@H]1C[C@@]2(C)[C@@H](C[C@@H](O)C3[C@]2(C)CC[C@H]2[C@H](C)[C@H](O)CC[C@]32C)/C1=C(/CCC=C(C)C)C(=O)O (some centres undefined)
inactive: S. cerevisiae deletion strains, locus YJL187C, strain SWE1 (second series), active compounds read low 1.01 | S. cerevisiae deletion strains, locus YJL187C, strain SWE1, active compounds read low 1.04 | S. cerevisiae deletion strains, locus YJR043C, strain POL32, active compounds read low 1 | S. cerevisiae deletion strains, locus YJR066W, strain TOR1, active compounds read low 0.983 | S. cerevisiae deletion strains, locus YKL009W, strain mrt4, active compounds read low 0.99 | S. cerevisiae deletion strains, locus YKL068W, active compounds read low 1.01 | S. cerevisiae deletion strains, locus YKL085W, strain MDH1 (second series), active compounds read low 0.997 | S. cerevisiae deletion strains, locus YKL085W, strain MDH1, active compounds read low 0.997 | S. cerevisiae deletion strains, locus YKL160W, strain elf1, active compounds read low 1.07 | S. cerevisiae deletion strains, locus YKL190W, strain CNB1, active compounds read low 1.01 | S. cerevisiae deletion strains, locus YKR001C, strain vps1, active compounds read low 1.03 | S. cerevisiae deletion strains, locus YKR026C, strain gcn3, active compounds read low 1.01 | S. cerevisiae deletion strains, locus YKR091W, strain srl3, active compounds read low 1.03 | S. cerevisiae deletion strains, locus YLL001W, strain dnm1, active compounds read low 1.04 | S. cerevisiae deletion strains, locus YLL026W, active compounds read low 1.02 | S. cerevisiae deletion strains, locus YLL041C, strain sdh2, active compounds read low 1.02 | S. cerevisiae deletion strains, locus YLR027C, strain aat2, active compounds read low 1.01 | S. cerevisiae deletion strains, locus YLR039C, strain RIC1, active compounds read low 0.996 | S. cerevisiae deletion strains, locus YLR058C, strain SHM2, active compounds read low 1.04 | S. cerevisiae deletion strains, locus YLR102C, strain apc9, active compounds read low 1.02 | S. cerevisiae deletion strains, locus YLR113W, strain HOG1, active compounds read low 0.957 | S. cerevisiae deletion strains, locus YLR221C, strain rsa3, active compounds read low 1.06 | S. cerevisiae deletion strains, locus YLR258W, strain gsy2, active compounds read low 1.03 | S. cerevisiae deletion strains, locus YLR262C, strain YPT6 (second series), active compounds read low 0.991 | S. cerevisiae deletion strains, locus YLR262C, strain YPT6, active compounds read low 0.997 | S. cerevisiae deletion strains, locus YLR268W, strain sec22, active compounds read low 1.01 | S. cerevisiae deletion strains, locus YLR320W, strain mms22, active compounds read low 1.06 | S. cerevisiae deletion strains, locus YLR330W, strain CHS5, active compounds read low 1.01 | S. cerevisiae deletion strains, locus YLR342W, strain FKS1 (second series), active compounds read low 1.03 | S. cerevisiae deletion strains, locus YLR342W, strain FKS1, active compounds read low 1.04 | S. cerevisiae deletion strains, locus YLR357W, strain rsc2, active compounds read low 1.1 | S. cerevisiae deletion strains, locus YLR370C, strain arc18, active compounds read low 1.03 | S. cerevisiae deletion strains, locus YLR371W, strain rom2, active compounds read low 1.01 | S. cerevisiae deletion strains, locus YLR384C, strain iki3, active compounds read low 1.04 | S. cerevisiae deletion strains, locus YLR418C, strain cdc73, active compounds read low 1.05 | S. cerevisiae deletion strains, locus YML016C, strain PPZ1, active compounds read low 1 | S. cerevisiae deletion strains, locus YML032C, strain rad52, active compounds read low 1.02 | S. cerevisiae deletion strains, locus YML120C, strain ndi1, active compounds read low 1.05 | S. cerevisiae deletion strains, locus YML124C, strain tub3, active compounds read low 1.03 | S. cerevisiae deletion strains, locus YMR058W, strain fet3, active compounds read low 1.03 | S. cerevisiae deletion strains, locus YMR078C, strain ctf18, active compounds read low 1.02 | S. cerevisiae deletion strains, locus YMR125W, strain sto1, active compounds read low 1.04 | S. cerevisiae deletion strains, locus YMR129W, active compounds read low 1.02 | S. cerevisiae deletion strains, locus YMR205C, strain PFK2, active compounds read low 1.04 | S. cerevisiae deletion strains, locus YMR223W, strain ubp8, active compounds read low 1.05 | S. cerevisiae deletion strains, locus YMR231W, strain pep5, active compounds read low 1.02 | S. cerevisiae deletion strains, locus YMR307W, strain GAS1, active compounds read low 0.995 | S. cerevisiae deletion strains, locus YNL067W, strain RPL9B, active compounds read low 1.01 | S. cerevisiae deletion strains, locus YNL071W, strain lat1, active compounds read low 1.03 | S. cerevisiae deletion strains, locus YNL153C, strain GIM3, active compounds read low 1.02 | S. cerevisiae deletion strains, locus YNL183C, strain NPR1, active compounds read low 0.936 | S. cerevisiae deletion strains, locus YNL209W, strain ssb2, active compounds read low 1.03 | S. cerevisiae deletion strains, locus YNL233W, strain BNI4, active compounds read low 1.01 | S. cerevisiae deletion strains, locus YNL248C, strain rpa49, active compounds read low 1.05 | S. cerevisiae deletion strains, locus YNL250W, strain rad50, active compounds read low 1.03 | S. cerevisiae deletion strains, locus YNL271C, strain bni1, active compounds read low 1.02 | S. cerevisiae deletion strains, locus YNL298W, strain CLA4, active compounds read low 1.02 | S. cerevisiae deletion strains, locus YNL307C, strain MCK1, active compounds read low 1.03 | S. cerevisiae deletion strains, locus YNL322C, strain KRE1 (second series), active compounds read low 1.05 | S. cerevisiae deletion strains, locus YNR049C, strain mso1, active compounds read low 1.05 | S. cerevisiae deletion strains, locus YNR052C, strain pop2, active compounds read low 1.03 | S. cerevisiae deletion strains, locus YOL012C, strain htz1 1.07 | S. cerevisiae deletion strains, locus YOL147C, strain pex11, active compounds read low 1.04 | S. cerevisiae deletion strains, locus YOR001W, strain rrp6, active compounds read low 1.01 | S. cerevisiae deletion strains, locus YOR061W, strain CKA2, active compounds read low 0.999 | S. cerevisiae deletion strains, locus YOR069W, strain VPS5, active compounds read low 1.02 | S. cerevisiae deletion strains, locus YOR070C, strain gyp1, active compounds read low 1.03 | S. cerevisiae deletion strains, locus YOR080W, strain dia2, active compounds read low 1.04 | S. cerevisiae deletion strains, locus YOR083W, strain WHI5, active compounds read low 1.06 | S. cerevisiae deletion strains, locus YOR106W, strain vam3, active compounds read low 1.04 | S. cerevisiae deletion strains, locus YOR136W, strain idh2, active compounds read low 1.02 | S. cerevisiae deletion strains, locus YOR144C, strain elg1, active compounds read low 1.02 | S. cerevisiae deletion strains, locus YOR184W, strain ser1, active compounds read low 1.02 | S. cerevisiae deletion strains, locus YOR231W, strain MKK1, active compounds read low 0.956 | S. cerevisiae deletion strains, locus YOR265W, strain rbl2, active compounds read low 1.02 | S. cerevisiae deletion strains, locus YOR270C, strain vph1, active compounds read low 1 | S. cerevisiae deletion strains, locus YOR290C, strain snf2, active compounds read low 0.974 | S. cerevisiae deletion strains, locus YOR316C, strain cot1, active compounds read low 1.02 | S. cerevisiae deletion strains, locus YPL051W, strain arl3, active compounds read low 1.04 | S. cerevisiae deletion strains, locus YPL078C, strain atp4, active compounds read low 1.02 | S. cerevisiae deletion strains, locus YPL106C, strain sse1, active compounds read low 1.07 | S. cerevisiae deletion strains, locus YPL240C, strain hsp82, active compounds read low 1.03 | S. cerevisiae deletion strains, locus YPL256C, strain CLN2, active compounds read low 0.986 | S. cerevisiae deletion strains, locus YPR119W, strain clb2, active compounds read low 1.02 | S. cerevisiae deletion strains, locus YPR141C, strain kar3, active compounds read low 1.03 | S. cerevisiae deletion strains, locus YPR163C, strain tif3, active compounds read low 1.04 | S. cerevisiae deletion strains, locus YPR167C, strain met16, active compounds read low 1.03 | S. cerevisiae deletion strains, strain wtn01, active compounds read low 1.02 | S. cerevisiae strains, strain wild type, active compounds read low 1.01
